From patent US20060069055, “Delivery of polynucleotides” (published 2006)

Each sequence was assayed against NF-kB p50/p50 homodimer (Homo sapiens, UniProt P19838 P19838:1-433) (assay: EMSA). Settings: protein: extract; tags: nuclear extract of LPS-stimulated THP-1 cells; chain copies: 2 stated; dsDNA, one strand shown.
From the text: The EMSA assay was employed to characterize oligonucleotide decoys for the NF-κB transcription factor. […] Using the above modified oligonucleotides to compete for binding for the above-mentioned NF-κB family members, it was possible to compare the binding affinity of these oligonucleotides against the high affinity radiolabeled probe and each other. This assay has also enabled the design of a decoy which selectively binds particular members of the NF-κB family. By using increasing concentrations of various oligonucleotides, it was observed that, by deleting or changing targeted residues in the binding site, it was possible to specifically decrease the binding of the decoy molecule to p50/p50 homodimers, while retaining the affinity for p65/p50 and cRel/p50 heterodimers.
The NF-κB gel shift assays (EMSA) were performed as follows. A double-stranded oligonucleotide containing a consensus NF-κB binding site (5′ […].GGC 3′) (SEQ ID NO: 26) was end-labeled with γ³²P-ATP using T4 Polynucleotide Kinase (Promega). One microgram of a nuclear extract prepared from LPS stimulated THP-1 cells (human monocyte cell line) was incubated with 35 fmol of radiolabeled probe in the presence or absence of competing unlabeled NF-κB double-stranded oligonucleotides (dsODN) or scrambled dsODN. The incubations were carried out at room temperature for 30 minutes in a 20 μl reaction volume composed of 10 mM Tris-HCl pH 8, 100 mM KCL, 5mM MgC12, 2mM DTT, 10% Glycerol, 0.1% NP-40, 0.025% BSA and 1 μg Poly-dIdC. The reactions were loaded onto a 6% polyacrylamide gel, subjected to electrophoresis and dried. The dried gels were imaged and quantitated using a Typhoon 8600 Phosphorlmager (Amersham) and ImageQuant software. The identity of the NF-κB proteins contained in complexes bound to the radiolabeled oligonucleotide probe were identified by pre-incubating the reactions for 5 minutes with individual antibodies specific for each member of the NF-κB family prior to the addition of the radiolabeled probe.

NF-kB p50/p50 homodimer, sequence (P19838 1-433, one chain of several): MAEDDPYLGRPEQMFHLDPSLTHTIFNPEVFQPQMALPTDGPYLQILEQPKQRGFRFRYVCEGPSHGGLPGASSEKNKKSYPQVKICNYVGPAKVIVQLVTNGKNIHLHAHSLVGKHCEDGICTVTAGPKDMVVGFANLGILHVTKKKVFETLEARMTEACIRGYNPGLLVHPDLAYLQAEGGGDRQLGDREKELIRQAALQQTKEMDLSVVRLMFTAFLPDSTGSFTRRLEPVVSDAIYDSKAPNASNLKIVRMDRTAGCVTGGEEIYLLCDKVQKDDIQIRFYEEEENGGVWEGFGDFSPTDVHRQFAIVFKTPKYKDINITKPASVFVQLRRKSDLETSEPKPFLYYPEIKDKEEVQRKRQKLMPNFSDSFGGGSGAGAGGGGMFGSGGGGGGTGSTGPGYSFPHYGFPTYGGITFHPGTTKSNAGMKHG

Row | Sequence | IC50 [fold molar excess]
1 | TCGGACTTTCCTC | 97
2 | AGTTGAGGGATTTCCAGGC | 69
3 | AGTTGAGGATTTCCCAGGC | 84
4 | TCGGACTTTCCCTC | 62.5
5 | AGTTGAGGATTTCCAGGC | 82
6 | TTGAGGACTTTCCAGGCTC | 85
